# Measurements taken from PubChem BioAssay AID488969 (Vanderbilt High Throughput Screening Facility, 2010).
# The full ranking holds about 110,000 compounds; the median of “z-score” is about -0.1, and the highest 2% start at about 2. The list comes from a sample in which the highest values are over-represented; it also holds similar structures and randomly drawn compounds. Activity calls are given as the source filed them.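 The calls were made as follows: active = z-score in the third read window above 3 or below -3; inactive = the rest.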
# Molecular target: Metabotropic glutamate receptor 8 (Rattus norvegicus) (UniProt P70579)
# Sequence (P70579 whole entry, looked up): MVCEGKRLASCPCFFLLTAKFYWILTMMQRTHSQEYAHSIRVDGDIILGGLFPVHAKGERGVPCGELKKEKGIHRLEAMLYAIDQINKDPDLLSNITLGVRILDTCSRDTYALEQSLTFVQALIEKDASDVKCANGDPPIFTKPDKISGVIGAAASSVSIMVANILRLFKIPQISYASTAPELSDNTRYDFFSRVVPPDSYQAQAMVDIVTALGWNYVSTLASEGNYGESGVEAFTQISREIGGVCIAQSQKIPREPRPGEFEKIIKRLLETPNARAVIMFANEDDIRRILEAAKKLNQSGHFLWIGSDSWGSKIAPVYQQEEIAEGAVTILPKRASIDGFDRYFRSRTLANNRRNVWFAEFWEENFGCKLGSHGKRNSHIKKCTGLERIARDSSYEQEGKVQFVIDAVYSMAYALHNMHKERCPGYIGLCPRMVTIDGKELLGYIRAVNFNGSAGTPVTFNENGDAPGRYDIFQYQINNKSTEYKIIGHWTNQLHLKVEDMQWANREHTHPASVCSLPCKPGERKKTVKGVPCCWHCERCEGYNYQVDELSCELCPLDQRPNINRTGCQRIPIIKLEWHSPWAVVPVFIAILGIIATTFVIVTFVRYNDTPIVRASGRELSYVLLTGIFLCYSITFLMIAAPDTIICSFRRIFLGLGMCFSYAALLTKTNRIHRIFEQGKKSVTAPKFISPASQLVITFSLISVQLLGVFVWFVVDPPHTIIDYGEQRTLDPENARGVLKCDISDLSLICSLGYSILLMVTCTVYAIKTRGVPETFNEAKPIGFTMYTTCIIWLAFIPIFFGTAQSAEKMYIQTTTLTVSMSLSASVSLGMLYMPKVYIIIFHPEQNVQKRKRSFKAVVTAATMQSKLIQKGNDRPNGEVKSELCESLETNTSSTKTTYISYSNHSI
# Experiment: mGluR8 Gi/Go-coupled signaling modulation – cell-based, rat, thallium flux, HTS, primary screen (AID 488969)
# Conditions: HEK293 rat mGluR8, GIRK (G protein-gated inwardly rectifying potassium channel) thallium flux, FluoZin2; at 10 µM; stronger effect = higher value; submaximal glutamate (EC20) added with thallium
row,SMILES,z-score
1,CCNC(=S)SCCOc1ccc(C)cc1,0.376
2,O=C(COc1ccccc1)OCc1csc(Nc2ccccc2)n1,-0.693
3,O=C(N/N=C/c1ccc2cccc(OCc3ccccc3)c2n1)c1ccc(Br)cc1,3.65 (active)
4,CCOC(=O)Cc1nnc(Nc2cccc(C)c2)c2ccccc12,-0.988
5,C=CCN(CC=C)C(=S)NC(=O)c1ccc(OC)c(Br)c1,15.4 (active)
6,CCn1c(-c2csc(-c3ccc(Cl)cc3)n2)n[nH]c1=S,1.31
7,CN(C(=O)c1ccncc1)c1nnc(-c2cnccn2)s1,-0.251
8,COc1cc2c(cc1OC)C(C(=O)NCCN1CCOCC1)C1c3ccccc3CCN1C2=O (stereo not drawn),-1.12
9,COc1ccc(OC)c(-c2oc3ccccc3c(=O)c2O)c1,0.149
10,O=c1cc(-c2ccccc2)[nH][nH]1,0.252
11,Cc1cc(C(=O)OCC(=O)Nc2ccc(F)cc2)c(C)o1,2.45
12,COc1cc2c(C(=O)N3CCN(C4CCCCC4)CC3)cn(CC(C)C)c(=O)c2cc1OC,2.68
13,COc1ccccc1N1CCN(C(=O)c2cc(-c3ccco3)on2)CC1,-0.34
14,Cc1scc(C(=O)N/N=C/c2ccc(OC(C)C)cc2)c1C,0.164
15,CCOC(=O)c1nn(-c2ccc(OCC)cc2)c(C)c1C(C)=O,0.0801
16,COc1ccccc1C(=O)Nc1ccc2c(c1)OCO2,0.246
17,COc1nc2ccccc2c(=O)n1OCC(C)C,0.0226
18,CC(=O)c1cnn(-c2nc3c(C)cccc3s2)c1C,-0.111
19,C/C(=N/NC(=O)c1ccoc1C)C12CC3CC(CC(C3)C1)C2,0.37
20,Cc1n[nH]c(C)c1S(=O)(=O)N(CC(=O)Nc1ccc2c(c1)OCCO2)c1ccc(C(C)C)cc1,-0.193
21,CNC(=S)NNC(=O)c1sccc1C,-0.0354
22,CN(C)CC1CCCCC1C1(O)c2ccccc2CSc2sccc21 (stereo not drawn),1.47

row,SMILES,z-score
1,Nc1nnc(-c2ccccc2)s1,-0.337
2,N/C(=N\c1nc2ccccc2o1)NC(=O)c1ccccc1,-0.339
3,COc1ccccc1-c1noc(CCC(=O)Nc2cccc(C)c2)n1,-0.323
4,Cn1c(=O)c2cc(S(=O)(=O)N3CCOCC3)ccc2n(C)c1=O,0.139
5,O=C(NNC(=O)c1cccnc1SCc1cccc([N+](=O)[O-])c1)c1ccccn1,3.29 (active)
6,O=C(N/N=C/c1ccc(Cl)cc1)Nc1ccccc1,-0.0155
7,CN1CCN(/C=N/c2c(C#N)cnn2-c2ccccc2)CC1,0.237
8,Cc1ccc(C(=O)Nc2nc(-c3cccnc3)cs2)o1,-0.0733
9,COc1ccc(C2C(C(N)=O)=C(C)Nc3nc(-c4ccccc4)nn32)cc1OC (stereo not drawn),0.875
10,COc1ccc(CCNC(=S)Nc2ccc(C)cc2C)cc1,-0.0431
11,C=CCc1ccccc1OCC(O)CN(CC)CC (stereo not drawn),0.0462
12,Cc1cc(NS(=O)(=O)c2ccc(NC(=O)Nc3ccccc3)cc2)no1,0.82
13,CC(c1ccco1)N(C(=O)c1ccccc1NS(=O)(=O)c1cc([N+](=O)[O-])ccc1Cl)c1ccccn1 (stereo not drawn),2.18
14,Cc1ccc(OCCCSc2ncccn2)cc1C,-0.106
15,COC(=O)c1c(NC(=O)C2COc3ccccc3O2)sc2c1CCN(Cc1ccccc1)C2 (stereo not drawn),0.0786
16,O=C(NO)c1ccc(OC(F)F)cc1,0.319
17,Cc1[nH]n2c(=O)cc(C(C)C)nc2c1-c1ccccc1,-0.963
18,CS(=O)(=O)N(Cc1ccccc1)c1ccc(C(=O)NC2CCCCC2O)cc1 (stereo not drawn),0.252
19,Cc1oc2c(C)c3oc(=O)c4c(c3cc2c1C)CCC4,-0.532
20,C/C(=N\NC(=O)c1csc(C)c1C)c1ccc(Cl)s1,3.54 (active)
21,O=C1CC(c2ccccc2)Sc2ccccc2N1 (stereo not drawn),-0.216
22,CCCn1c(NC(=S)Nc2ccccc2)nc2ccccc21,2.89

row,SMILES,z-score
1,CCOC(=O)C1=C(C)NC(=O)NC1c1ccc(C)o1 (stereo not drawn),0.0551
2,Cn1c(=O)c2c(nc(NCc3ccc4c(c3)OCO4)n2Cc2ccccc2)n(C)c1=O,-1.09
3,CC1(C)CC(NS(=O)(=O)c2ccc(S(=O)(=O)N3CCOCC3)cc2)CCO1 (stereo not drawn),2.05
4,Cc1ccccc1Cn1c(=N)n(CC(=O)c2ccco2)c2ccccc21,2.17
5,COc1ccc(Cc2nnc(N)s2)cc1,-0.0129
6,Cc1c(C)[n+](=O)c2c(n1[O-])CCC2,14.6 (active)
7,Cc1ccc(OCC(=O)NC(=S)Nc2cccc(C)n2)cc1,1.99
8,Cc1noc(/C=C/N(C)C)c1S(=O)(=O)N1CCCC(C(=O)NCc2ccc(Cl)cc2)C1 (stereo not drawn),-0.29
9,Fc1ccc2[nH]c3c(NCCN4CCOCC4)ncnc3c2c1,0.07
10,Cn1c(C(=O)NCc2ccccn2)cc2c(=O)n(C)c3ccccc3c21,0.138
11,Cc1ccc(-n2c(Cc3cccn3C)nnc2SCC(=O)N2CCN(c3ccccc3)CC2)cc1,-0.835
12,CCN(CC)S(=O)(=O)c1cccc(-c2nnc(SC(C)C(N)=O)n2CCc2ccccc2)c1 (stereo not drawn),-0.152
13,CSc1nc(-c2ccccc2)[nH]c(=S)c1C(C)=O,7.43 (active)
14,CN1CCN(Cc2nc3c(c(=O)[nH]c(=O)n3C)n2CCc2ccccc2)CC1,-0.00916
15,O=C1c2ccccc2C(O)N1c1ccc(Cl)cc1 (stereo not drawn),-0.698
16,COc1ccc(NS(=O)(=O)c2ccc(N3CCCC3)c(NC(=S)Nc3cccc(C)c3C)c2)cc1,0.291
17,CCOc1ccc(-c2nc(-c3cccnc3)no2)cc1OCC,0.841
18,CC1c2c([nH]c3ccccc23)CCC1C(=O)O (stereo not drawn),0.673
19,Cc1cccc(NC(=S)NNC(=O)c2ccco2)c1,0.0496
20,COc1cc(C(=O)NCC(=O)N/N=C/c2cccs2)cc(OC)c1OC,-0.174
21,CCc1ccc2nc(NC(=O)c3cc(C)on3)sc2c1,10.1 (active)
22,O=C(c1ccc([N+](=O)[O-])cc1)N(Cc1ccc(Cl)cc1)N1C(=O)CCCC1=O,-0.682

row,SMILES,z-score
1,NC(N)=NS(=O)(=O)c1ccc(NC(=S)NC(=O)c2sc3ccccc3c2Cl)cc1,0.0467
2,CCOc1cc(-c2noc(-c3cccnc3)n2)ccc1OC,3.79 (active)
3,O=C1CN(Cc2ccccc2)C(=NCc2ccco2)S1,-0.501
4,CCOC(=O)C1CCCN(C(=O)c2cc3c(C)nc4ccccc4c3o2)C1 (stereo not drawn),-0.243
5,O=C(CNC(=O)c1cccc(F)c1)N/N=C/c1cccc([N+](=O)[O-])c1,-0.00152
6,O=c1cc(O)nc(SCc2ccccc2)n1-c1ccc(F)cc1,-0.305
7,CC1(Br)C2CCCC1C2S(=O)(=O)c1ccccc1 (stereo not drawn),-0.376
8,Cc1ccc(F)cc1NC(=O)Cc1nn(C)c(=O)c2ccccc12,-0.0938
9,O=[N+]([O-])c1ccccc1N/N=C/c1cc2ccccc2nc1Cl,-0.459
10,CN(C)c1cccc(C(=O)Nc2ccc(N3CCOCC3)cc2)c1,-0.0628
11,O=C(c1cccc(-n2cnnn2)c1)N1CC=C(c2ccccc2)CC1,0.39
12,FC(F)Sc1ccc(-n2cc(-c3ccccc3)[n+]3c2CCC3)cc1,-0.0431
13,C=CCNc1nc(-c2ccccc2)c(C(=O)OCC)cc1C#N,-0.303
14,Cc1c(NC(=O)C(C)Sc2nnc(-c3ccccc3)o2)c(=O)n(-c2ccccc2)n1C (stereo not drawn),-0.308
15,C=CCOc1cccc(C2/C(=C(/O)c3ccc(Cl)cc3)C(=O)C(=O)N2CCN2CCOCC2)c1 (stereo not drawn),-0.349
16,O=C1NCCN1C(=O)c1ccccc1F,0.555
17,Cc1nn(C(C)C(=O)NCc2ccccc2)c(C)c1[N+](=O)[O-] (stereo not drawn),0.375
18,CCCc1nc2sc3c(=O)n(N)cnc3c2c2c1CCCC2,-0.191
19,COCCNC(=O)C(=O)N/N=C/c1ccccc1C(F)(F)F,-0.508
20,CC(C)N(Cc1nc(-c2ccccc2)no1)C(=O)CCCN1C(=O)c2ccccc2C1=O,-0.305
21,Cc1ccc(S(=O)(=O)N2CCOCC2)cc1C(=O)Nc1ccc2c(c1)CCC2,-0.205
22,CCN(CC)S(=O)(=O)c1csc(C(=O)NC2CCCCC2)c1,0.101

row,SMILES,z-score
1,CC1CCN(c2cc(N3CCOCC3)c(F)cc2[N+](=O)[O-])CC1,-0.674
2,COc1ccc(N2C(=O)C3C4C=CC(CC4)C3C2=O)c([N+](=O)[O-])c1 (stereo not drawn),-0.215
3,CCCCSc1nc(O)c(Cc2ccccc2)c(=O)[nH]1,0.379
4,CCCN1C(=O)c2cccc3c(N4CCCCC4)ccc(c23)C1=O,-0.337
5,Cc1nn(Cc2ccccc2)c(C)c1NC(=O)CCC(=O)O,-0.119
6,CSc1ccn(CCC(=O)O)c(=O)n1,-0.489
7,CCn1c(=N)n(CC(=O)c2ccco2)c2ccccc21,0.33
8,CC(C)CC(=O)Nc1cccc2c1C(=O)N(c1ccccc1)C2=O,-3.2 (active)
9,O=C(O)/C(=C\c1ccc(Br)cc1)c1ccc(S(=O)(=O)N2CCCCC2)s1,-0.862
10,O=C(O)C1CCCCN1S(=O)(=O)c1ccc2ccccc2c1 (stereo not drawn),-0.217
11,CCn1c(SCc2ccccc2Cl)nc2ccccc21,0.866
12,O=C(COc1c(Br)cc(Br)c2cccnc12)N1CCc2ccccc2C1,3.14 (active)
13,O=C(Nc1nnc(-c2ccc(Cl)cc2)o1)c1cccc(N2C(=O)CCC2=O)c1,3.29 (active)
14,N#Cc1cccc(NC(=O)Nc2cccs2)c1,2.55
15,O=C(O)c1ccccc1SC1CC(=O)N(C2CCCCC2)C1=O (stereo not drawn),-0.0935
16,NC(=S)N=Nc1c(O)n(Cc2ccc(F)cc2)c2ccccc12,1.76
17,Cc1cc(NCCCN(C)C)n2nc(-c3cccs3)cc2n1,-0.0105
18,CCN(CC)CC(=O)NC12CC3CC(CC(C3)C1)C2,2.42
19,COc1ccc(-c2cc(C#N)nc(N3CCNCC3)n2)cc1,2.07
20,S=c1[nH]nc(-c2ccc3ccccc3n2)n1-c1ccccc1Cl,0.0824
